According to PubChem BioAssay AID1159580 (chemical genetic matrix, 2015):
Among all 5,500 compounds or so, about 2,000 (36%) were called active. Inconclusive results (about 18%) are left out. Cut-off read from the data, not from the text of the source: active = normalized growth mostly below about 0.91 (no sharp cut-off); inconclusive = no clear call, values can overlap the other calls; inactive = mostly above about 0.92. The list shows a part of the results.

Test: chemical genetic growth profiling, strain panel (AID 1159580);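 note: tested at 20 µM; growth read once vehicle control cultures reached saturation at 30 °C; 1 = growth at the plate median or of vehicle wells; lower values mean less growth of the strain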
Details: growth OD

Measured: normalized growth

COc1ccc2c3c([nH]c2c1)C(C)=NCC3
inactive: S. cerevisiae deletion strains, locus YKL009W, strain mrt4, stronger effect = lower value 1.02 | S. cerevisiae deletion strains, locus YKL068W, stronger effect = lower value 0.999 | S. cerevisiae deletion strains, locus YKL085W, strain MDH1 (second series), stronger effect = lower value 0.996 | S. cerevisiae deletion strains, locus YKL085W, strain MDH1, stronger effect = lower value 0.996 | S. cerevisiae deletion strains, locus YKL160W, strain elf1, stronger effect = lower value 1.01 | S. cerevisiae deletion strains, locus YKL190W, strain CNB1, stronger effect = lower value 1.01 | S. cerevisiae deletion strains, locus YKR001C, strain vps1, stronger effect = lower value 0.975 | S. cerevisiae deletion strains, locus YKR026C, strain gcn3, stronger effect = lower value 1.01 | S. cerevisiae deletion strains, locus YKR091W, strain srl3, stronger effect = lower value 0.999 | S. cerevisiae deletion strains, locus YLL001W, strain dnm1, stronger effect = lower value 1.01 | S. cerevisiae deletion strains, locus YLL026W, stronger effect = lower value 0.987 | S. cerevisiae deletion strains, locus YLL041C, strain sdh2, stronger effect = lower value 1.01 | S. cerevisiae deletion strains, locus YLR027C, strain aat2, stronger effect = lower value 1 | S. cerevisiae deletion strains, locus YLR039C, strain RIC1, stronger effect = lower value 1.02 | S. cerevisiae deletion strains, locus YLR058C, strain SHM2, stronger effect = lower value 1.01 | S. cerevisiae deletion strains, locus YLR102C, strain apc9, stronger effect = lower value 0.987 | S. cerevisiae deletion strains, locus YLR113W, strain HOG1, stronger effect = lower value 0.993 | S. cerevisiae deletion strains, locus YLR221C, strain rsa3, stronger effect = lower value 1 | S. cerevisiae deletion strains, locus YLR258W, strain gsy2, stronger effect = lower value 0.999 | S. cerevisiae deletion strains, locus YLR262C, strain YPT6 (second series), stronger effect = lower value 0.983 | S. cerevisiae deletion strains, locus YLR262C, strain YPT6, stronger effect = lower value 1.03 | S. cerevisiae deletion strains, locus YLR268W, strain sec22, stronger effect = lower value 0.979 | S. cerevisiae deletion strains, locus YLR320W, strain mms22, stronger effect = lower value 0.988 | S. cerevisiae deletion strains, locus YLR330W, strain CHS5, stronger effect = lower value 1 | S. cerevisiae deletion strains, locus YLR342W, strain FKS1 (second series), stronger effect = lower value 1.01 | S. cerevisiae deletion strains, locus YLR342W, strain FKS1, stronger effect = lower value 0.972 | S. cerevisiae deletion strains, locus YLR357W, strain rsc2, stronger effect = lower value 0.991 | S. cerevisiae deletion strains, locus YLR370C, strain arc18, stronger effect = lower value 1 | S. cerevisiae deletion strains, locus YLR371W, strain rom2, stronger effect = lower value 0.976 | S. cerevisiae deletion strains, locus YLR384C, strain iki3, stronger effect = lower value 1 | S. cerevisiae deletion strains, locus YLR418C, strain cdc73, stronger effect = lower value 0.98 | S. cerevisiae deletion strains, locus YML016C, strain PPZ1, stronger effect = lower value 1 | S. cerevisiae deletion strains, locus YML032C, strain rad52, stronger effect = lower value 0.993 | S. cerevisiae deletion strains, locus YML120C, strain ndi1, stronger effect = lower value 0.986 | S. cerevisiae deletion strains, locus YML124C, strain tub3, stronger effect = lower value 0.987 | S. cerevisiae deletion strains, locus YMR058W, strain fet3, stronger effect = lower value 1.02 | S. cerevisiae deletion strains, locus YMR078C, strain ctf18, stronger effect = lower value 0.996 | S. cerevisiae deletion strains, locus YMR125W, strain sto1, stronger effect = lower value 1 | S. cerevisiae deletion strains, locus YMR129W, stronger effect = lower value 0.981 | S. cerevisiae deletion strains, locus YMR205C, strain PFK2, stronger effect = lower value 1.01 | S. cerevisiae deletion strains, locus YMR223W, strain ubp8, stronger effect = lower value 0.99 | S. cerevisiae deletion strains, locus YMR231W, strain pep5, stronger effect = lower value 0.999 | S. cerevisiae deletion strains, locus YMR263W, strain SAP30, stronger effect = lower value 1.01 | S. cerevisiae deletion strains, locus YMR307W, strain GAS1, stronger effect = lower value 1.04 | S. cerevisiae deletion strains, locus YNL067W, strain RPL9B, stronger effect = lower value 0.999 | S. cerevisiae deletion strains, locus YNL071W, strain lat1, stronger effect = lower value 1 | S. cerevisiae deletion strains, locus YNL128W, strain TEP1, stronger effect = lower value 1.01 | S. cerevisiae deletion strains, locus YNL153C, strain GIM3, stronger effect = lower value 0.997 | S. cerevisiae deletion strains, locus YNL183C, strain NPR1, stronger effect = lower value 0.934 | S. cerevisiae deletion strains, locus YNL209W, strain ssb2, stronger effect = lower value 1 | S. cerevisiae deletion strains, locus YNL233W, strain BNI4, stronger effect = lower value 0.999 | S. cerevisiae deletion strains, locus YNL248C, strain rpa49, stronger effect = lower value 1 | S. cerevisiae deletion strains, locus YNL250W, strain rad50, stronger effect = lower value 0.983 | S. cerevisiae deletion strains, locus YNL271C, strain bni1, stronger effect = lower value 0.984 | S. cerevisiae deletion strains, locus YNL298W, strain CLA4, stronger effect = lower value 0.971 | S. cerevisiae deletion strains, locus YNL307C, strain MCK1, stronger effect = lower value 0.987 | S. cerevisiae deletion strains, locus YNL322C, strain KRE1 (second series), stronger effect = lower value 1 | S. cerevisiae deletion strains, locus YNL322C, strain KRE1, stronger effect = lower value 1.01 | S. cerevisiae deletion strains, locus YNR049C, strain mso1, stronger effect = lower value 0.999 | S. cerevisiae deletion strains, locus YNR052C, strain pop2, stronger effect = lower value 0.989 | S. cerevisiae deletion strains, locus YOL006C, strain TOP1, stronger effect = lower value 1.02 | S. cerevisiae deletion strains, locus YOL012C, strain htz1 0.706 | S. cerevisiae deletion strains, locus YOL147C, strain pex11, stronger effect = lower value 0.99 | S. cerevisiae deletion strains, locus YOR001W, strain rrp6, stronger effect = lower value 1.01 | S. cerevisiae deletion strains, locus YOR061W, strain CKA2, stronger effect = lower value 1 | S. cerevisiae deletion strains, locus YOR069W, strain VPS5, stronger effect = lower value 1.01 | S. cerevisiae deletion strains, locus YOR070C, strain gyp1, stronger effect = lower value 0.991 | S. cerevisiae deletion strains, locus YOR080W, strain dia2, stronger effect = lower value 0.997 | S. cerevisiae deletion strains, locus YOR083W, strain WHI5, stronger effect = lower value 0.991 | S. cerevisiae deletion strains, locus YOR106W, strain vam3, stronger effect = lower value 1.01 | S. cerevisiae deletion strains, locus YOR136W, strain idh2, stronger effect = lower value 0.983 | S. cerevisiae deletion strains, locus YOR144C, strain elg1, stronger effect = lower value 0.983 | S. cerevisiae deletion strains, locus YOR184W, strain ser1, stronger effect = lower value 0.994 | S. cerevisiae deletion strains, locus YOR231W, strain MKK1, stronger effect = lower value 0.987 | S. cerevisiae deletion strains, locus YOR265W, strain rbl2, stronger effect = lower value 1 | S. cerevisiae deletion strains, locus YOR270C, strain vph1, stronger effect = lower value 0.997 | S. cerevisiae deletion strains, locus YOR290C, strain snf2, stronger effect = lower value 1.01 | S. cerevisiae deletion strains, locus YOR316C, strain cot1, stronger effect = lower value 0.987 | S. cerevisiae deletion strains, locus YPL051W, strain arl3, stronger effect = lower value 0.999 | S. cerevisiae deletion strains, locus YPL055C, strain LGE1, stronger effect = lower value 1.03 | S. cerevisiae deletion strains, locus YPL078C, strain atp4, stronger effect = lower value 1 | S. cerevisiae deletion strains, locus YPL106C, strain sse1, stronger effect = lower value 0.991 | S. cerevisiae deletion strains, locus YPL240C, strain hsp82, stronger effect = lower value 0.996 | S. cerevisiae deletion strains, locus YPL241C, strain CIN2, stronger effect = lower value 1 | S. cerevisiae deletion strains, locus YPL256C, strain CLN2, stronger effect = lower value 0.976 | S. cerevisiae deletion strains, locus YPR119W, strain clb2, stronger effect = lower value 0.995 | S. cerevisiae deletion strains, locus YPR141C, strain kar3, stronger effect = lower value 0.984 | S. cerevisiae deletion strains, locus YPR163C, strain tif3, stronger effect = lower value 0.99 | S. cerevisiae deletion strains, locus YPR167C, strain met16, stronger effect = lower value 0.991 | S. cerevisiae deletion strains, strain wtn01, stronger effect = lower value 0.977 | S. cerevisiae strains, strain wild type, stronger effect = lower value 1.01
